Reference: PMC4552634, “A New Set of Chemical Starting Points with Plasmodium falciparum Transmission-Blocking Potential for Antimalarial Drug Discovery” (PLoS ONE, 2015)
In all, about 13,000 compounds went through this assay and about 3,200 (25%) showed an effect of 50% or more. This is one part of the list.

system: P. falciparum stage V gametocytes; design: BacTiter-Glo ATP luminescence viability of purified stage V gametocytes in 384-well plates, per cent inhibition versus DMSO; details: 48 h, 5 µM; inhibitor

In order of rising “% Inhibition” value:
1. Cc1cc(C(F)(F)F)cc(-n2ncc(-c3ccc(C(=O)NCCNCc4ccccc4)cc3)c2N)n1 [TCMDC-136659]  -53.07%
2. CCCCCC(C)N=C(Nc1ccc([N+](=O)[O-])cc1O)Nc1ccccc1Br (stereo not shown) [TCMDC-140073]  -48.06%
3. Cc1cccc2[nH]c(-c3cccc(-c4cccc(NC(=O)c5ccncc5)c4)c3)nc12 [TCMDC-136965]  -36.15%
4. NC(=O)c1cccc(Nc2nccc(Nc3ccc(Oc4c(Cl)cccc4Cl)c(Cl)c3)n2)c1 [TCMDC-138594]  -30.34%
5. COc1ccc(F)cc1-c1ccccc1CNC(=O)c1cnn(-c2ccc([N+](=O)[O-])cc2)c1C(F)(F)F [TCMDC-136460]  -26.92%
6. Cc1cccc2[nH]c(-c3cccc(-c4ccc(NC(=O)c5ccc(=O)[nH]n5)cc4)c3)nc12 [TCMDC-137034]  -23.81%
7. Cc1ccccc1NC(=O)C1CSCN1C(=O)OCc1ccccc1 (stereo not shown) [TCMDC-125742]  -21.88%
8. COc1ccc(C(=O)NCc2ccccc2-c2ccc(C(C)(C)C)cc2)cc1O [TCMDC-136716]  -20.55%
9. CC(=O)Nc1ccc(CN(Cc2ccc(F)cc2)Cc2cccc(Oc3ccccc3)c2)cc1 [TCMDC-140033]  -16.62%
10. CS(=O)(=O)N(c1ccc(F)cc1)c1cc(C(=O)N[C@@H](Cc2ccccc2)[C@H](O)CNCc2cccc(C(F)(F)F)c2)cc(N2CCCC2=O)c1 [TCMDC-138920]  -15.57%
11. Cc1cccc2[nH]c(-c3cccc(-c4ccc(NC(=O)NC(C)C)cc4)c3)nc12 [TCMDC-133251]  -14.46%
12. Cc1cccc2[nH]c(-c3cccc(-c4cccc(NC(=O)c5cnc[nH]5)c4)c3)nc12 [TCMDC-136936]  -12.17%
13. CS(=O)(=O)N(c1cccc(F)c1)c1cc(C(=O)N[C@@H](Cc2ccccc2)[C@H](O)CNCc2cccc(C(F)(F)F)c2)cc(N2CCCC2=O)c1 [TCMDC-138921]  -9.659%
14. O=C(Nc1cccc(CN2CCN(Cc3cccc(O)c3)CC2)c1)c1cc2ccccc2s1 [TCMDC-134623]  -8.756%
15. COCCCNc1sc(S(=O)(=O)c2ccccc2)nc1S(=O)(=O)c1ccc(Cl)cc1 [TCMDC-124764]  -6.212%
16. CCOC(=O)C1=C(C)N=c2sc(=Cc3cc(Cl)ccc3O)c(=O)n2C1c1ccc(OC)cc1 (stereo not shown) [TCMDC-124112]  -5.89%
17. COc1ccc(CC(=O)NC(CCCN2CCC(c3ccccc3)CC2)c2ccc(Cl)c(Cl)c2)cc1OC (stereo not shown) [TCMDC-141901]  -2.836%
18. O=C(N/C=N/c1cc([N+](=O)[O-])c(-c2cccnc2)n1-c1ccc(O)cc1)c1ccccc1 [TCMDC-125227]  -2.82%
19. CN1CCN(c2ccnc3ccc(NC(=O)Nc4ccc5ccccc5c4)cc23)CC1 [TCMDC-139343]  -1.403%
20. CCc1cc2c(=O)c(-c3nc(C)cs3)c([C@H](N)Cc3ccc(O)cc3)oc2cc1O [TCMDC-124111]  0.6377%
21. CCNc1cc(C(=O)N[C@@H](Cc2ccccc2)[C@H](O)CNC(C)(C)CCCC(C)C)cc(N2CCCC2=O)c1 [TCMDC-138889]  7.674%
22. O=C(Nc1ccc(-c2ccc(-c3nc4ccccc4[nH]3)s2)cc1)c1ccncc1 [TCMDC-136954]  11.16%
23. OC(CN(Cc1ccccc1)Cc1ccccc1)Cn1c2ccc(Cl)cc2c2cc(Cl)ccc21 (stereo not shown) [TCMDC-125720]  14.45%
24. CN=C(NC)c1cccc(NC(=O)C=Cc2ccc(C=CC(=O)Nc3cccc(C(=NC)NC)c3)cc2)c1 [TCMDC-137213]  18.83%
25. Cc1cccc2[nH]c(-c3cccc(-c4cccc(NC(=O)c5ccoc5)c4)c3)nc12 [TCMDC-136846]  20.35%
26. Cc1cccc2[nH]c(-c3ccc(-c4cccc(NC(=O)c5ccncc5)c4)cc3)nc12 [TCMDC-136958]  22.27%
27. N#Cc1ccc2[nH]cc(C(=O)CCCCCN(Cc3ccccc3)Cc3ccccc3)c2c1 [TCMDC-131257]  33.92%
28. CCOC(=O)C1=C(C)N=c2sc(=Cc3cc(Cl)ccc3O)c(=O)n2C1c1cc(OC)c(OC)cc1Br (stereo not shown) [TCMDC-124116]  34.65%
29. COc1cc(-c2ccc3c(-c4ccc(C(=O)N5CCN(C)CC5)cc4)[nH]nc3n2)cc(OC)c1OC [TCMDC-124890]  40.62%
30. O=S(=O)(c1cc(Cl)sc1Cl)N(CCC(O)(C(F)(F)F)C(F)(F)F)Cc1cccc(O)c1 [TCMDC-133476]  47.79%
31. COC(=O)c1cccc(CN(CCC(O)(C(F)(F)F)C(F)(F)F)C(=O)CC2CCCC2)c1 [TCMDC-133482]  48.89%
32. O=S(=O)(c1cccc(Cl)c1F)N(CCC(O)(C(F)(F)F)C(F)(F)F)Cc1cccc(O)c1 [TCMDC-133479]  57.98%
33. Cc1cccc2[nH]c(-c3cccc(-c4ccc(NC(=O)c5ccncc5)cc4)c3)nc12 [TCMDC-136966]  61.29%
34. N#Cc1cccc(C(O)CN(Cc2ccccc2)Cc2ccccc2)c1 (stereo not shown) [TCMDC-131250]  62.4%
35. CCOC(=O)C1=C(C)N=c2sc(=Cc3cc(Cl)ccc3O)c(=O)n2C1c1ccc2c(c1)OCO2 (stereo not shown) [TCMDC-124113]  66.04%
36. O=S(=O)(c1ccc(Oc2ccccc2)cc1)N(CCC(O)(C(F)(F)F)C(F)(F)F)Cc1cccc(O)c1 [TCMDC-133480]  74.25%
37. COc1ccc(F)cc1-c1ccccc1CNC(=O)CN(C)S(=O)(=O)c1cc(C)cc(Cl)c1C [TCMDC-132302]  82.24%
38. O=S(=O)(c1csc2ccccc12)N(CCC(O)(C(F)(F)F)C(F)(F)F)Cc1cccc(O)c1 [TCMDC-133478]  82.79%
39. Cc1cccc2[nH]c(-c3cccc(-c4ccc(NC(=O)c5ccoc5)cc4)c3)nc12 [TCMDC-136847]  83.68%
40. CCc1c[nH]c2c(N(c3ccccc3)S(C)(=O)=O)cc(C(=O)N[C@@H](Cc3ccccc3)[C@H](O)CNCc3cccc(C(F)(F)F)c3)cc12 [TCMDC-135318]  91.8%
41. Cc1cccc2[nH]c(-c3cccc(-c4ccc(NC(=O)c5cnc[nH]5)cc4)c3)nc12 [TCMDC-136937]  92.2%
42. O=S(=O)(c1cc2ccccc2s1)N(CCC(O)(C(F)(F)F)C(F)(F)F)Cc1cccc(O)c1 [TCMDC-133477]  95.75%
43. CCc1c[nH]c2c(N(c3ccccc3)S(C)(=O)=O)cc(C(=O)N[C@@H](Cc3ccccc3)[C@H](O)CNC(C)(C)CCCC(C)C)cc12 [TCMDC-135319]  124.7%
